Laboratory results reported in PubChem BioAssay AID1852 (Sanford-Burnham Center for Chemical Genomics, 2009).
Hit rate of the full screen: of about 2,500 compounds, about 1,100 (44%) were called active. The set was probably picked from earlier hits. The list shows a part of the results. A number with no mark means an inactive call.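 Rule for the calls: active = inhibition above 50% at 4 µM in the single-point screen; inactive = inhibition of 50% or less.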

experiment: blockers of TNF-a NF-kB luciferase induction – cell-based, HEK293T NF-kB-Luc, luminescence, selectivity assay for NOD1/NOD2 signaling inhibitor project, primary screen (AID 1852); details: TNF-a induced, 14 h, at 4 µM, active compounds read high

Row | Structure (SMILES) | inhibition
1 | O=C(Oc1c(-c2ccccc2)c(=O)n2c3c(cccc13)CC2)c1ccccc1 | 75.1% (active)
2 | CCc1cccc(NS(=O)(=O)c2csc(C(N)=O)c2)c1 | 23.5%
3 | CCOC(=O)c1oc2ccc(S(=O)(=O)n3nc(-c4ccc(OC)cc4)cc3N)cc2c1C | 60.2% (active)
4 | O=c1cc(CSc2nnc(-c3cccs3)n2Cc2ccccc2)nc2sc3ccccc3n12 | 88.7% (active)
5 | N=C1SCC(=O)N1c1ncc(Cc2ccccc2Cl)s1 | 97.5% (active)
6 | CCc1cc(C(=O)NC2CCCc3c2cnn3-c2cccc(C)c2C)n(C)n1 (stereo unspecified) | 59.1% (active)
7 | O=C(Oc1c(-c2ccccc2)c(=O)n2c3c(cccc13)CC2)c1ccc(F)cc1 | 49.3%
8 | CCOC(=O)C1=C(C)N=c2s/c(=C/c3cccc([N+](=O)[O-])c3O)c(=O)n2C1c1ccccc1 (stereo unspecified) | 74.5% (active)
9 | O=c1cc(C(F)(F)F)[nH]c2ccc(OC(F)(F)F)cc12 | 78.8% (active)
10 | CCOC(=O)c1ccc2nc(Nc3nc4ccc(F)cc4s3)sc2c1 | -87.4%
11 | C/C(=N\NC(=O)c1cc(C2CC2)nc2ccccc12)c1ccc(O)cc1O | 66.6% (active)
12 | CCN(CC)c1ccc(C(=O)N2CCN(Cc3ccccc3)CC2)cc1 | 46.5%
13 | Nc1nonc1-n1nnc(C(=O)N/N=C/c2cc(Br)ccc2O)c1CNc1ccccc1 | 56.5% (active)
14 | O=C(CCl)N(Cc1cc(=O)[nH]c2ccccc12)c1ccccc1 | 99.9% (active)
15 | COc1cccc(C(=O)Nc2ccc(Oc3cccc(C(F)(F)F)c3)nc2)c1 | 53.3% (active)
16 | COc1cc(CNc2ccc3[nH]c(=O)[nH]c3c2)ccc1OCc1ccccc1C | 37.1%
17 | CCSc1nsc(NC(=O)Nc2cccc(F)c2)n1 | 46.9%
18 | CCOc1ccc(-n2c(C)c(C(C)=O)c3cc(OC(C)=O)ccc32)cc1 | 78.7% (active)
19 | Cc1cccc2cc(/C=N/NC(=O)c3ccccc3O)c(Cl)nc12 | 63.3% (active)
20 | C=CCn1c(O)c(N=NC(=S)Nc2ccc(OC)cc2)c2ccccc21 | 96.3% (active)
21 | CC(=O)c1ccc(Nc2nc3ccccc3nc2NS(=O)(=O)c2cccs2)cc1 | 12.2%
22 | COC(=O)Cc1[nH]n(-c2nc3ccccc3s2)c(=O)c1C(C)=Nc1ccc(OC)cc1 | 30.8%
23 | Cc1cc(C)c(C)c(S(=O)(=O)N2CCN(c3ncnc4sc(C)c(C)c34)CC2)c1C | 75.3% (active)

Row | Structure (SMILES) | inhibition
24 | CN1/C(=C/c2cc[n+](C)c3ccccc23)C=Cc2ccccc21 | 47.9%
25 | Cc1c(C(=O)Nc2nc3ccccc3[nH]2)oc2ccc(Br)cc12 | 98.6% (active)
26 | CCCCNC(=S)Nc1ccc(C(F)(F)F)cc1 | -47.5%
27 | O=C(CCl)N(c1ccccc1)c1c[nH]c2ccccc12 | 103% (active)
28 | C[C@@H](C(=O)NCCc1ccccc1)N1C(=O)N2CCc3c([nH]c4ccccc34)[C@@]2(C)C1=O | 38.1%
29 | Cc1ccc(OCCn2c(NC(=O)c3ccco3)nc3ccccc32)cc1 | 19.6%
30 | CC(C)c1ccc(-c2csc(NC(=O)c3cccs3)c2C(=O)O)cc1 | 16.6%
31 | Clc1ccccc1/C=C/c1nc(-c2ccccn2)no1 | -22.3%
32 | CSc1nc2ccc(NS(=O)(=O)c3ccc4c(c3)OCCO4)cc2s1 | 100% (active)
33 | COC(=O)C1=C(C)N(c2ccc(F)cc2)/C(=C/c2ccc(O)cc2)C1=O | -3%
34 | Cc1ccc(NS(=O)(=O)c2ccc3c(c2)C(=O)c2ccccc2C3=O)c(C)c1 | 2.1%
35 | CCOc1ccc(Nc2nc(N)nc(CCl)n2)cc1 | 65.6% (active)
36 | CC1=CC(C)(C)Nc2ccc(OC(=O)C(C)N3C(=O)c4ccccc4C3=O)cc21 (stereo unspecified) | 40.1%
37 | Cc1cc(Nc2cccc([N+](=O)[O-])c2)n2c(nc3ccccc32)c1C#N | 78.7% (active)
38 | CCOC(=O)/C=C/C(=O)Nc1ccc(S(=O)(=O)Nc2c(C)cc(C)cc2C)cc1 | 25.7%
39 | O=C(Nc1ccc(Br)c2ccccc12)c1ccc2ccccc2c1O | 42.5%
40 | COc1cccc(C(NC(C)=O)c2ccc3cccnc3c2O)c1 (stereo unspecified) | 57.3% (active)
41 | Nc1nn2c(-c3ccccc3)cc(=O)[nH]c2c1N=Nc1ccc(O)cc1 | -17.5%
42 | Cc1ccc(OCc2nnc(SC3CCc4ccccc4C3=O)n2C)cc1 (stereo unspecified) | 17.5%
43 | CC(=O)Nc1ccccc1OCC(=O)c1cc(C)n(Cc2cccs2)c1C | 28.3%
44 | COc1ccc(C)cc1NC(=O)CSc1ccc(-c2ccccn2)nn1 | 82.9% (active)
45 | O=C(CCl)Nc1cn(-c2ccccc2)nc1-c1ccc(F)cc1 | -16.2%
46 | C/C(=N\Nc1nc2ccccc2[nH]1)c1ccccn1 | 101% (active)
